Data as given in PubChem BioAssay.
Active and inactive are the calls of the source.

Assays:
Albumin (Bos taurus) = Albumin (Bos taurus) (UniProt P02769); assay: compounds binding labelled BSA control protein – biochemical, small-molecule microarray, Alexa647 label, 635/667 nm fluorescence, artefact control for SMM control protein annotation, profiling panel (AID 1118); settings: BSA-A647 binding, fluorescence 635 nm, higher = more signal;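 further: score merges 667 nm emission intensity and signal-to-noise per printed compound spot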
[1] = probe aXIP binding to arrayed compounds – biochemical, NeuroSMM set, 635/667 nm fluorescence, primary screen (AID 1119); settings: small-molecule microarray, higher = more signal, called active from +8 up or from −8 down;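 further: probe is the protein aXip251-270 applied at 1 µg/mL to compound-printed slides; binding of probe to printed compounds measured as 667 nm fluorescence plus signal to noise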
[2] = probe aNOTCH3 binding on compound microarray – biochemical, small-molecule microarray, 635/667 nm fluorescence, primary screen (AID 1120); settings: higher = more signal;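 further: probe is a biotin-tagged antibody raised against NOTCH3 rather than NOTCH3 protein; score merges spot fluorescence near 667 nm with spot signal to noise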
[3] = probe aNOTCH2 binding on compound microarray – biochemical, small-molecule microarray, 635/667 nm fluorescence, primary screen (AID 1121); settings: higher = more signal;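 further: score merges feature fluorescence read at 667 nm with its signal to noise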
[4] = molecular target: Carbonic anhydrase 2 (Homo sapiens) (UniProt P00918); assay: compounds binding carbonic anhydrase 2 – biochemical, small-molecule microarray, Alexa647-labelled CAII, profiling panel (AID 1122); settings: CAII-A647 binding fluorescence, higher = more signal
[5] = COS7 lysate on small-molecule microarray, probe aHis, 635 nm (AID 1123); settings: COS7 cell lysate, fluorescence, higher = more signal;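 further: z-score combines 667nm fluorescence intensity with signal-to-noise per printed compound spot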
[6] = probe aLAP1 signal on lysate-treated microarray – cell lysate, small-molecule microarray, COS7 lysate, primary screen (AID 1124); settings: probe aLAP1, fluorescence, higher = more signal;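 further: lysate comes from COS7 cells expressing LAP1 and is applied at 0.3 µg/mL; score merges spot fluorescence near 667 nm with signal-to-noise over triplicate slides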
Sam68 (KHDRBS1) = assay: compounds binding KHDRBS1 protein – biochemical, small-molecule microarray, 635 nm fluorescence, primary screen (AID 1125); settings: higher = more signal;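 further: score merges 667 nm channel intensity with signal to noise over triplicate slides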
[7] = system: Chordin-like protein 2 (CHRDL2); assay: compounds binding chordin-like 2 – biochemical, small-molecule microarray, 635 nm fluorescence, primary screen (AID 1126); settings: fluorescence 635 nm, higher = more signal;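 further: printed compound slides probed with Chrdl2 protein at 4 µg/mL for 1 h at 4 C; score merges 667 nm emission intensity with signal to noise over three replicate slides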
[8] = molecular target: Concanavalin-A (Canavalia ensiformis) (UniProt P02866); assay: compounds binding concanavalin A lectin – biochemical, small-molecule microarray, Alexa647 label, 635 nm, artefact control for SMM control protein annotation, primary screen (AID 1127); settings: ConA-A647 binding fluorescence, higher = more signal;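 further: z combines 667 nm emission intensity with signal-to-noise across three replicate slides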
Concanavalin-A (Canavalia ensiformis), sequence (P02866 whole entry, looked up): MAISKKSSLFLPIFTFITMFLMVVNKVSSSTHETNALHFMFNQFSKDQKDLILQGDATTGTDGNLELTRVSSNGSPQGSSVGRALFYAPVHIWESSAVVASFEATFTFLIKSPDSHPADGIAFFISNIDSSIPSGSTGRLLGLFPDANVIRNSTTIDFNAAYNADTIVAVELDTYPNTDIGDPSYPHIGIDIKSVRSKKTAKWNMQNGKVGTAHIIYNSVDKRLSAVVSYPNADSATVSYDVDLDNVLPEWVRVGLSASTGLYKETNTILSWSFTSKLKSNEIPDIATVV

Albumin (Bos taurus), sequence (P02769 whole entry, looked up): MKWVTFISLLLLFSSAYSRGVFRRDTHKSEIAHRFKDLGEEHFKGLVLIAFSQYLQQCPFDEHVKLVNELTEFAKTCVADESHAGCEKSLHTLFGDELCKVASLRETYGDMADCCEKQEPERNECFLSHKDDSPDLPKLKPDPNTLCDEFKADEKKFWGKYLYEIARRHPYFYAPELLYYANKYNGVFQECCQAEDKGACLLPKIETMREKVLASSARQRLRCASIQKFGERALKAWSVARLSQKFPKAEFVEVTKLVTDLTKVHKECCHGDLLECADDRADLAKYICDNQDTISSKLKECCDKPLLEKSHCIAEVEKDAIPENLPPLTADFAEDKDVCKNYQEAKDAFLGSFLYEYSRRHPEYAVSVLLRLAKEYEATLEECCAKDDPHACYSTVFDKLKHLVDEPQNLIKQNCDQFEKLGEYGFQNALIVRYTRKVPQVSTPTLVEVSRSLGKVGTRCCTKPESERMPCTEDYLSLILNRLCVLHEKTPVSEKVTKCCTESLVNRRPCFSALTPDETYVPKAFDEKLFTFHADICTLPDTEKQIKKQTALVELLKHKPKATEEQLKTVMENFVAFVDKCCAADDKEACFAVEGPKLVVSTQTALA

SMILES	composite z-score (Albumin (Bos taurus))	composite Z-score [1]	composite z-score [2]	composite z-score [3]	composite z-score [4]	composite z-score [5]	composite z-score [6]	composite z-score (Sam68 (KHDRBS1))	composite z-score [7]	composite z-score [8]
CC(C)(C)OC(=O)CC[C@]1(C(=O)N2CCOCC2)N=C(c2ccc(OCCCO)cc2)O[C@H]1c1ccccc1	0.969	-0.131 (inactive)	0.116	-0.17	0.834	2.75	0.135	1.02	-0.267	0.838
C=CC[C@]12N=C(c3ccc(OCCCO)cc3)O[C@H]1c1ccccc1N(C)C2=O	0.0095	2.56 (inactive)	0.336	0.0424	0.308	2.73	1.14	1.21	0.76	0.989
[N-]=[N+]=Nc1ccccc1C[C@]1(C(=O)NCc2ccccc2)N=C(c2ccc(OCCCO)cc2)O[C@H]1c1ccccc1	0.989	0.0068 (inactive)	0.285	0.0443	0.714	2.93	0.373	1.29	-0.755	1.07
O=C(NC1CC1)[C@@H]1c2ccccc2C(=O)N(Cc2ccccc2)[C@H]1c1ccc(CO)cc1	0.0082	0.081 (inactive)	-0.272	-0.127	0.698	2.72	1.36	0.372	-0.346	0.38
CC=CC(O)C1C=CC2C(=O)N(C)C(=O)C2N1Nc1ccc([N+](=O)[O-])cc1[N+](=O)[O-] (stereo not given)	0.9	0.236 (inactive)	-0.0932	-0.0351	0.834	1.08	0.146	-0.52	0.001	0.458
CC(C)OC(=O)CC(=O)CC(O)c1cccc(C#N)c1 (stereo not given)	0.586	0.586 (inactive)	0.178	-0.022	0.522	1.03	0.0279	1.35	-0.591	1.13
C=CC[C@@]12N=C(c3ccc(OCCCO)cc3)O[C@@H]1c1ccccc1N(CCS(=O)(=O)c1ccccc1)C2=O	0.873	-0.32 (inactive)	0.0692	-0.16	0.724	1.78	0.551	1.31	0.992	1.17
O=C1C[C@@](C(=O)NCC(F)(F)F)(c2ccc([N+](=O)[O-])cc2)[C@@H](c2ccc(CO)cc2)N1C1CCCCC1	0.52	0.391 (inactive)	0.0488	0.0257	0.685	3.17	1.21	1.29	0.489	1.15
COCCCNC(=O)[C@@]1(Sc2ccc(C)cc2)CC(=O)N(C2Cc3ccccc3C2)[C@@H]1c1ccc(CO)cc1I	-1.09	-0.298 (inactive)	-0.146	-0.102	0.871	-0.152	0.297	-0.52	-0.555	-1.61
C=C(/C(=C/C[C@@H](OC(=O)c1ccncc1)c1ccccc1OCCO)c1cc(C(=O)OC)ccc1OC)C(C)C	0.359	-0.0951 (inactive)	0.138	-0.0895	0.676	1.75	0.457	1.25	0.0435	0.474
C=C(CCCC)/C(=C/C[C@@H](OC(C)=O)c1ccc(CO)o1)c1cc(C(=O)OC)ccc1OC	0.557	0.378 (inactive)	-0.0195	-0.0741	0.57	0.69	0.557	1.29	0.182	0.851
C=CC[C@H](OC(=O)Nc1ccc(OC)cc1)c1ccc(O)c2ccccc12	-0.343	-0.192 (inactive)	0.0539	-0.124	0.289	0.865	-0.0938	1.3	1.18	1.09
C[N+](C)(C)CCCC[C@@H]1NC(=O)[C@@H]2C[C@H](C(=O)O)[C@H](c3ccc(O)cc3)N2C1=O	0.594	-0.238 (inactive)	-0.223	-0.0798	0.381	-0.555	-0.534	-2.19	-0.827	0.0317
C[C@]1(C(=O)NC2CC2)c2ccccc2C(=O)N(Cc2ccc(OC(F)(F)F)cc2)[C@H]1c1ccc(CO)cc1	-0.85	-0.0189 (inactive)	0.0271	0.0049	0.37	0.209	0.0915	0.0003	-1.14	-0.698
COC(=O)[C@@]1(Cc2ccc(OC)cc2)[C@H]2c3cc(C(=O)N(C)C)n(Cc4ccccc4)c3C[C@H]2CN1C(=O)c1ccccc1	0.864	-0.96 (inactive)	0.0372	-0.0505	0.366	1.86	0.421	0.92	-0.393	0.435
Cc1ccc(S[C@]2(C(=O)NC(C)C)CC(=O)N(Cc3ccccc3C(F)(F)F)[C@@H]2c2ccc(CO)cc2I)cc1	0.671	0.0903 (inactive)	-0.236	-0.128	0.344	0.352	-0.0811	0.0747	-1.35	-0.03
COc1cc(CO)cc(I)c1O[C@H]1C=C(C(=O)NCCO)C[C@@H](N(CC2CCCCC2)C(=O)c2ccc(C(F)(F)F)cc2)[C@@H]1O	0.388	0.527 (inactive)	-0.0921	-0.147	0.055	0.461	0.621	1.27	0.398	0.352

SMILES	composite z-score (Albumin (Bos taurus))	composite Z-score [1]	composite z-score [2]	composite z-score [3]	composite z-score [4]	composite z-score [5]	composite z-score [6]	composite z-score (Sam68 (KHDRBS1))	composite z-score [7]	composite z-score [8]
O=C1O[C@@H](c2ccccc2)[C@@H](c2ccccc2)N2[C@@H](c3ccccc3OCCO)[C@]3(C(=O)Nc4ccc(C#CC5=CCCCC5)cc43)[C@@H](C(=O)NC[C@H](O)c3ccccc3)[C@H]12	0.402	-0.584 (inactive)	0.0522	-0.124	0.211	0.363	0.182	1.28	0.478	1.04
COCCCNC(=O)[C@@H]1c2ccccc2C(=O)N(Cc2ccccc2C(F)(F)F)[C@H]1c1ccc(CO)cc1	-1.34	-0.0662 (inactive)	-0.186	-0.131	0.389	1.19	0.216	0.433	-0.781	-0.264
C[C@@H]1ON(c2ccc(C(=O)OC(C)(C)C)cc2)[C@H](c2ccc(Br)cc2)[C@H]1C(=O)N1C(=O)OC[C@H]1Cc1ccccc1	0.778	-0.359 (inactive)	0.0773	-0.0984	0.235	1.86	0.0865	1.28	0.491	1.08
O=C1NC(=O)C2C1C=CC(C(O)c1cc(C(F)(F)F)cc(C(F)(F)F)c1)N2Nc1ccc(Cl)cc1Cl (stereo not given)	0.839	0.809 (inactive)	0.0833	-0.0703	0.583	2.45	0.554	-0.163	-0.464	-0.415
NC(=O)NCC#Cc1ccc2c(c1)[C@]1(C(=O)N2)[C@H](c2ccc(O)cc2)N2[C@H](c3ccccc3)[C@H](c3ccccc3)OC(=O)[C@H]2[C@@H]1C(=O)Nc1nc2ccccc2s1	0.121	0.0296 (inactive)	-0.0259	-0.0203	0.431	0.66	0.11	0.637	1.17	0.962
CCOC(=O)C1=CC[C@@H](c2ccccc2C(F)(F)F)N(S(=O)(=O)c2ccc(C)cc2)C1	0.959	0.917 (inactive)	0.694	0.311	0.411	1.57	0.95	1.1	-0.41	1.13
COc1ccc(C#Cc2ccc3c(c2)[C@]2(C(=O)N3)[C@H](C(=O)N3CCc4cc(OC)c(OC)cc4C3)[C@H]3C(=O)O[C@H](c4ccccc4)[C@H](c4ccccc4)N3[C@@H]2c2ccc(O)cc2)cc1	0.845	1.1 (inactive)	0.0562	0.0397	0.432	1.46	-0.0296	1.3	0.137	1.13
O=C(O)[C@]1(Cc2ccccc2)N=C(c2ccc(OCCCO)cc2)O[C@@H]1c1ccccc1	0.424	-0.191 (inactive)	-0.122	-0.14	0.837	0.689	-0.278	-1.24	-1.65	0.0277
COc1ccc([Si](C)(C)[C@@H]2[C@@H](CCn3cc([C@H](O)c4ccccc4)nn3)O[C@]3(C(=O)N(Cc4ccc(N5CCOC5=O)cc4)c4ccccc43)[C@H]2C)cc1	0.579	0.0409 (inactive)	0.165	-0.0502	0.0584	0.617	0.664	1.09	1.03	0.853
COCCCNC(=O)[C@]1(Cc2ccccc2CN=[N+]=[N-])N=C(c2ccc(OCCCO)cc2)O[C@@H]1c1ccccc1	0.867	-0.337 (inactive)	0.289	-0.0633	0.548	1.91	0.785	0.997	-0.474	1
CN1C(=O)C2C(C1=O)C1C=C(c3ccc(CO)cc3)C2C(c2cccs2)N1Cc1cccc(OC(F)(F)F)c1 (stereo not given)	0.866	-0.228 (inactive)	0.0824	-0.152	0.47	1.98	0.37	1.28	0.0434	1.08
C=CCOC(=O)[C@@H]1[C@H]2C(=O)O[C@H](c3ccccc3)[C@H](c3ccccc3)N2[C@H](c2ccc(OCCOC(=O)[C@H]3C[C@H]4C(=O)N[C@@H](CCCCN(C)C)C(=O)N4[C@H]3c3cccc(OCCO)c3)cc2)[C@@]12C(=O)Nc1ccc(I)cc12	-0.624	0.204 (inactive)	0.194	-0.14	0.507	1.64	0.168	1.25	0.798	1.15
O=C1c2ccccc2[C@](Cc2ccccc2I)(C(=O)NCCN2CCOCC2)[C@H](c2ccc(CO)cc2)N1Cc1ccccc1	0.673	-0.52 (inactive)	0.533	-0.0468	0.377	1.28	0.369	1.3	0.286	1.12
CC(C)CCC[C@@H](C)[C@H]1CC[C@@]2(C)C3=C(CC[C@]12C)[C@@]1(C)CC[C@H](OC(=O)c2ccc(Br)cc2)C(C)(C)C1CC3 (stereo not given in full)	-0.0217	-0.174 (inactive)	0.173	-0.117	0.108	-0.28	0.432	0.28	0.498	0.291
CN(C)C(=O)[C@]1(CCC(=O)OC(C)(C)C)N=C(c2ccc(OCCCO)cc2)O[C@@H]1c1ccccc1	0.383	0.666 (inactive)	0.116	-0.0308	0.469	3.06	0.264	0.374	-0.792	0.34
C=C(CCCC)/C(=C/C[C@@H](OC(=O)c1ccncc1)c1cccc(OCCO)c1)c1cnc2ccccc2c1	0.413	0.815 (inactive)	0.272	-0.0495	0.893	1.04	0.327	1.16	1.54	1.1
